Measured values published in PubChem BioAssay.

Experiments:
[1] = target: Tumor necrosis factor receptor superfamily member 10B (Homo sapiens) (UniProt O14763); test: caspase-8 TRAIL sensitization, hit retest, confirmation, cell-based, NB7+caspase-8, with/without TRAIL, luminescence panel (AID 651596); settings: NB7 neuroblastoma + caspase-8, TRAIL sensitization, luminescence viability, with TRAIL, mean of runs, at 10 µM, stronger effect = higher value
[2] = as above; settings: NB7 neuroblastoma + caspase-8, without TRAIL, luminescence viability, without TRAIL, mean of runs, at 10 µM

Tumor necrosis factor receptor superfamily member 10B (Homo sapiens), sequence (O14763 whole entry, looked up): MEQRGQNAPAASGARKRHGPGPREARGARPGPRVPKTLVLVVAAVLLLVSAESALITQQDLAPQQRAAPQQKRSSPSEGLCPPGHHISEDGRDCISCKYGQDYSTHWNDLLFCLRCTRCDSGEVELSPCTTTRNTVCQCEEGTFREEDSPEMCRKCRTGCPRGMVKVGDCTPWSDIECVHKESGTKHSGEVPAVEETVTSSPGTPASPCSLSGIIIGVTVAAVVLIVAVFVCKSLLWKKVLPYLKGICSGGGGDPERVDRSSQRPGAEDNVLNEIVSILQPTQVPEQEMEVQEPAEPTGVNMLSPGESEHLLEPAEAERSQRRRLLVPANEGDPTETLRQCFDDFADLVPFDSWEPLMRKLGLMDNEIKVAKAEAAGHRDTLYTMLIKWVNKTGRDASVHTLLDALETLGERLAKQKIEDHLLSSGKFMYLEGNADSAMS

SMILES	activity [1] [%]	activity [2] [%]
Cc1nc(-c2ccc(C(=O)Nc3ccccc3F)cc2)cs1	81.9	84.3
O=C(O)c1ccc(N/N=C/c2cc3cc4c(cc3nc2Cl)OCCO4)cc1	96.3	95.3
Cc1ccc(-n2cc(C(=O)c3ccccc3O)cn2)cc1	52	38.6
Fc1ccc(-c2nnc(-c3ccc(Cl)cc3Cl)o2)cc1	85.4	84.5
CNc1nnc(-c2ccc(N(C)C)cc2)s1	73.4	61.2
Cc1cc(NC(=O)CSc2nnc(-c3ccc4c(c3)OCCO4)o2)no1	52.1	58.8
COc1ccc2[nH]c(-c3ccc(C)cc3)cc(=O)c2c1	87.4	87.8
COc1ccc(C(=O)Nc2cccc(OC)c2)cc1	56.9	53.9
Clc1ccccc1CSc1nc2ccncc2[nH]1	79	79.3
CN(NC(=O)c1cccc(Cl)c1)c1nc(-c2ccccc2)nnc1C(F)(F)F	75.1	39.9
Cc1cc(NC(=O)c2ccc(S(=O)(=O)N3CCCC3)cc2)nc2c1c(=O)oc1ccccc12	69.5	58.2
Cn1c2c(c(=O)n(C)c1=O)C(C(F)(F)F)(C(F)(F)F)N=C(c1ccc(Cl)cc1)N2	54.8	52.3
NC(=O)c1ccsc1NC(=O)c1coc2ccccc2c1=O	36.1	33.8
COc1cc(OC)cc(-c2cc3ccc(F)cc3cn2)c1	65.9	60.2
Cc1ccc(C(=O)Nc2ccc3c(c2)OCCO3)c(C)c1	91.6	91.5
N/C(=N\OC(=O)c1ccccc1)c1ccn[nH]1	68.7	68.1
Cc1cccc(NC2=NC(C)(C)N=C(N)N2)c1	82.5	83.2
CC1=NN(c2nc(N)nc(/C(C#N)=C/c3ccc([N+](=O)[O-])o3)n2)C(C)(C)C1	58.1	98.6
COc1ccc(C(C(=O)NC2CCCCC2)N(C(=O)CCl)c2ccc(Cl)cc2)cc1 (configuration not stated)	98.4	98.9
Cc1cccc(NC(=S)N/N=C/c2ccc([N+](=O)[O-])s2)c1	37.4	36.1
Oc1ccc(-c2cn3cc(C(F)(F)F)ccc3n2)cc1	89.1	87.5
O=C(Nc1nc2ccccc2n1CCN1CCCCC1)C1CCCCC1	56.6	54.1
CCOC(=O)COc1ccc(-c2nnc(-c3ccccc3)o2)cc1	43.2	33.8
COc1cc2nc(CN(C)Cc3ccc(C(C)(C)C)cc3)[nH]c(=O)c2cc1OC	70.5	68

SMILES	activity [1] [%]	activity [2] [%]
COc1ccc2sc(N(CCCN(C)C)C(=O)c3ccc(S(=O)(=O)N4CCc5ccccc5C4)cc3)nc2c1	82.4	69.3
O=C1CCCCC(=O)[C@H](OC(=O)c2ccccc2)C[C@H](c2ccccc2)O1	2.17	2.2
COc1ccc(-c2cc(-c3ccccc3)c(C#N)c(S(C)=O)n2)cc1 (configuration not stated)	95.2	99.2
Cc1nnc(NC(=O)c2nc(S(=O)(=O)Cc3ccccc3)ncc2Cl)s1	94.5	84.9
COc1cc(/C=C/c2nc3ccccc3c(=O)[nH]2)ccc1OC(F)F	55.6	54.7
O=C(COc1ccc(CO)cc1Cl)Nc1ccc(F)cc1	44.5	47.6
Cc1ccc(C(=O)Nc2ccc3c(c2)CCC3)cc1	78.7	76.2
O=C(/C=C/c1ccco1)Nc1scc(-c2ccccc2)c1C(=O)O	51.9	39.8
Cc1ccccc1NC(=O)Cc1nc(COC(=O)c2ccc(S(C)(=O)=O)c([N+](=O)[O-])c2)cs1	80.5	93.9
COc1ccc2cc3cc(C(=O)NC4CC4)sc3nc2c1	80	81.4
COC(=O)c1ccc2nc(-c3ccc4c(c3)OCO4)cn2c1	74.5	76
Cc1ccc(-c2nc(NC(=O)c3nn(C)cc3[N+](=O)[O-])sc2C)cc1	97.6	99.3
CCC(=O)N1CCCc2cc(S(=O)(=O)N3CCN(c4ccccc4F)CC3)ccc21	17.2	1.9
O=C(Nc1ccc(N2CCOCC2)cc1)c1cnccn1	84.4	82.8
CCc1ccc(C(=O)Cn2ccsc2=N)cc1	66.5	66.6
N=c1n(CC(=O)c2ccc(Br)s2)c2ccccc2n1Cc1ccccc1	20.9	20.6
O=C(Nc1ccc(-c2nc3ccccc3[nH]2)cc1)C1CCCO1 (configuration not stated)	79.5	71
Cc1ccc2nc(-c3sc4nc(C)ccc4c3N)[nH]c2c1	23.9	7.22
Cc1cccc(-n2ncc3c(N4CCCC4)ncnc32)c1	75.4	73.6
N#Cc1ccc(C(=O)Nc2nc(-c3cccs3)c(C(=O)C(F)(F)F)s2)cc1	36.9	37
Cc1ccc(/C(N)=N/OC(=O)c2ccc(Cl)cc2Cl)cc1	97	96.7
COc1ccc(C(=O)O/N=C(\N)c2ccccc2Cl)cc1OC	95.7	92.8
O=C(Nc1cccc(Oc2ccc(C(=O)O)c(C(=O)O)c2)c1)c1ccc(-c2ccccc2)cc1	60.4	56
Cc1ccc(-c2nn(-c3ccccc3)cc2NC(=O)CCl)cc1	94	95

SMILES	activity [1] [%]	activity [2] [%]
CCOC(=O)c1cn2nc(N3CCCCC3)ccc2n1	52.5	72.9
Oc1cccc(-c2nnc(-c3cccc(O)c3)nn2)c1	89	84.2
C/C(=N\NC(=O)c1ccccc1O)c1cccs1	68.1	58.9
Nc1nc(CCl)nc(N(c2ccccc2)c2ccccc2)n1	99.3	98.7
COc1ccccc1C=C1CCc2ccccc2C1=O	78.4	74.3
C=CCNc1ncnc2c1ncn2C1OC(CO)C(O)C1O (configuration not stated)	46.8	60.6
O=C(Nc1nnc(/N=C/c2ccco2)s1)c1ccc(F)cc1	39.8	28.4
Cc1ccc(-n2nnc(-c3nccn3C)n2)cc1	74.7	77.1
COc1cc(/C=N/Nc2nn3cnnc3c3ccccc23)cc(OC)c1OC	73.9	76.2
O=C(Oc1ccc2ccccc2c1Cl)N1CCCCCC1	20.1	12.2
Cc1cc(N)n2nc(-c3ccccc3)cc2n1	77.2	68.2
Cc1nc2cc(NC(=O)c3ccc(Br)s3)ccc2s1	71.4	63.1
CCc1ccc(NC(=O)c2nc(S(=O)(=O)Cc3ccccc3)ncc2Cl)cc1	51.2	86.6
C=CCOn1c(C)c(C(C)=O)c2c3no[n+]([O-])c3ccc21	53.5	64.2
CCN(CC)S(=O)(=O)c1cccc(NC(=O)Nc2cccc(C(F)(F)F)c2)c1	78.2	53
Cc1ccc(-c2cc(C(=O)N/N=C/c3ccc([N+](=O)[O-])o3)c3ccccc3n2)o1	83.8	73.7
Nc1nc(N)c2nc(-c3ccccc3)c(N)nc2n1	74.7	80.7
COc1ccc(-n2nc3cc(C)c(NC(C)=O)cc3n2)cc1	71.8	75.7
Cc1scc(C(=O)N/N=C/c2ccsc2)c1C	58.1	63.5
O=C(N/N=C/c1cccc(O)c1)c1ccc2c(c1)OCCO2	93.8	90.7
O=C(/C=C/c1ccco1)Nc1ccccc1C(=O)O	45.1	42.1
CCc1ccc(/C=N/Nc2ncnc3nc[nH]c23)cc1	47.1	41.7
Cc1ccccc1/C(N)=N/OC(=O)/C=C/c1ccccc1	98.7	97.3
CN1CCN(C(=O)C2=NOC3(C2)C(=O)Nc2ccccc23)CC1 (configuration not stated)	-0.15	70.2

SMILES	activity [1] [%]	activity [2] [%]
CC[C@]12c3[nH]c4ccc(Cl)cc4c3CCN1C(=O)[C@@H](CC(=O)NCc1cccc(C(F)(F)F)c1)C[C@@H]2C(=O)N1CCN(C(=O)c2ccco2)CC1	71	68.7
COC(=O)C12OCC34C(CC5C(C)=C(O)C(=O)CC5(C)C3C(O)C1O)OC(=O)C(OC(=O)C=C(C)C)C24 (configuration not stated)	91	96.2
CN(C(=S)NC(=O)c1ccc(Cl)cc1)C1CCCCC1	40.6	60
Cc1ccccc1C(=O)Nc1nnc(SCC(=O)NC2CC2)s1	48.7	45.2
Cn1c(=N)n(CC(=O)c2ccc(F)cc2)c2ccccc21	75.8	67.5
Cc1cc(C)cc(C(=O)Nc2nc3ccccc3[nH]2)c1	78.7	72.5
COc1ccc(-n2cc(C(=O)c3ccccc3O)cn2)cc1	39.1	29.7
CSCCC(NC(=O)c1ccc(Cl)c([N+](=O)[O-])c1)C(=O)N1CCN(C/C=C/c2ccccc2)CC1 (configuration not stated)	36.3	24.4
O=C(Nc1nc(-c2ccccn2)cs1)C12CC3CC(CC(O)(C3)C1)C2	66.8	78.4
COc1ccc(C(=O)Nc2ccccc2C(N)=O)cc1	56.5	56.2
O=C(CCl)Nc1ccc(Oc2cnc3ccccc3n2)cc1	97.6	98.5
Cn1c(C(=O)NCCC2=CCCCC2)cc2c(=O)n3ccccc3nc21	59.6	57.7
CCOC(=O)c1sc(NC(=O)c2ccccc2OC)nc1C	26.1	31.9
Cn1c(=O)[nH]c(=O)c2c1nc([N+](=O)[O-])n2Cc1ccccc1	60.5	96.2
CCN1CCCC1CNC(=O)c1ccc2c(c1)NC(=O)/C(=C\c1ccc(C)cc1)S2 (configuration not stated)	89.7	98.9
COC(=O)c1ccccc1NC(=O)c1nc(S(=O)(=O)Cc2ccccc2)ncc1Cl	84.1	99.6
CN(C)c1ncnc2c1ncn2C1OC(CO)C(O)C1O (configuration not stated)	57.1	45.3
O=C1CN(C(=O)Cn2ncc(Cl)c(Cl)c2=O)c2ccccc2N1	99.4	99.5
CCc1ccc(NC(=O)Nc2cccs2)cc1	59	45.9
Cn1cnc(Sc2ncnc3nc[nH]c23)c1[N+](=O)[O-]	62.5	72.5
CCOC(=O)c1c(NC(=O)COc2ccccc2OCC)sc2c1CC(C)(C)NC2(C)C	95.8	99.3
Cc1cccnc1NC(=O)c1sc2ccccc2c1Cl	33.3	23.5
Cc1cccc(/C=C/c2nc3ccccc3c(=O)[nH]2)c1	61.5	65
Nc1nc(N)c2cc(S(=O)(=O)c3cccc(C(F)(F)F)c3)ccc2n1	60.4	76.5
